Compound activity deposited in PubChem by Buhrlage Lab, Dana-Farber Cancer Institute and Novartis Institutes for BioMedical Research (Cambridge, Mass).
USP28 inh: inhibitors of human USP28 deubiquitinase; Ubiquitin carboxyl-terminal hydrolase 28 (Homo sapiens), Q96RU2; purified USP28, Ub-rhodamine cleavage fluorescence, 30 min; inhibition, % at 25 µM; hit rate 3% among 47,000; AID 1645857, 2021
USP30 inh: inhibitors of human USP30 deubiquitinase; hit rate 5.3% among 47,000; inhibition, % at 25 µM; AID 1645860, 2021; purified USP30, Ub-rhodamine cleavage fluorescence
Target sequence (Q70CQ3 whole entry, looked up): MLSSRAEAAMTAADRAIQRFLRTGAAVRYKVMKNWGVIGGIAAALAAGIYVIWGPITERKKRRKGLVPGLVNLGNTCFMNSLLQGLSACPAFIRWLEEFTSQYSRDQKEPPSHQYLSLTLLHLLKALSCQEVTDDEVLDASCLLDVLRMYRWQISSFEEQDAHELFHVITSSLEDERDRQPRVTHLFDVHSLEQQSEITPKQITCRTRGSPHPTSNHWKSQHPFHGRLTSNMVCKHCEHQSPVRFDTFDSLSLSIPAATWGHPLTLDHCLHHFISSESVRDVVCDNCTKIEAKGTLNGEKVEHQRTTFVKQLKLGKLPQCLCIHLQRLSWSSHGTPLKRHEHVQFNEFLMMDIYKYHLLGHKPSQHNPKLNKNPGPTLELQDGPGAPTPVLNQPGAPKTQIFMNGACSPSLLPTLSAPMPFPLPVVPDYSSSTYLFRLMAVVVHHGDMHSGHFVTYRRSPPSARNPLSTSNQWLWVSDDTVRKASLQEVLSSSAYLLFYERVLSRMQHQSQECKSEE
OTUD3 inh: inhibitors of human OTUD3 deubiquitinase. OTU domain-containing protein 3 (Homo sapiens), Q5T2D3. purified OTUD3, Ub-rhodamine fluorescence, 2 h. inhibition, % at 25 µM. hit rate 0.7% among 47,000
USP17 block: inhibitors of human USP17 deubiquitinase; Ubiquitin carboxyl-terminal hydrolase 17-like protein 5 (Homo sapiens), A8MUK1; purified USP17, Ub-rhodamine cleavage fluorescence, 3 h; inhibition, % at 50 µM; hit rate 6.5% among 47,000; AID 1645855, 2021
* = called active by the depositor; i = inactive; x = no result given. Rows were chosen to be rich in hits. Some 11% of all compounds tested hit in one or more screens of this group. Cut-off read from the data, not from the text of the source: active = inhibition above about 30%; inactive = the rest.

SMILES	USP28 inh	USP30 inh	OTUD3 inh	USP17 block
CC(=O)N1CCc2ccccc2C1C(=O)NCc1ccc2c(c1)OCO2 (stereo not drawn)	-8	-72	-7	-22
O=C(N[C@@H](Cc1ccccc1)c1nc2ccccc2[nH]1)c1ccncc1	5	-9	5	24
CC(C)OCc1ncn2c1CN(C(=O)c1ccc(C(F)(F)F)cc1)CCC2	-4	9	-2	-1
CCCCC[C@H](O)/C=C/C=C/CCCCCCCC(=O)O	22	14	21	3
Cc1sc(NC(=O)CNc2ccccc2)nc1-c1ccc2c(c1)CCN2C(=O)C(C)C	5	-13	1	51*
CC(=O)Nc1cccc(NC(=O)COc2cccc3ccc(N4CCCC4)nc23)c1	15	15	-3	53*
COc1ccc(-c2cc(=O)c3cc(OC(=O)C4CCCCC4)ccc3o2)cc1	7	1	8	-37
O=c1ccc(-c2noc(Cc3cccc(C(F)(F)F)c3)n2)c[nH]1	48*	-158	-31	-28
COc1ccc2c(c1)NC1(CCN(C(=O)CCc3cccc(C)n3)CC1)NS2(=O)=O	0	-7	-5	-10
CC1(C)OC(=O)[C@@]2(C)N[C@]1(C)C[C@@H]2C(=O)Nc1ccccc1	1	6	5	4
CN1C(=O)C(C)(C)c2cc(S(=O)(=O)NCc3cccc(Br)c3)ccc21	9	21	8	2
COc1ccc(-n2c(C)cc(C(=O)CSc3nncn3-c3ccccc3OC)c2C)cc1	30*	2	-6	34*
CCCCOc1ccc(-c2cc(C(=O)N/N=C/c3ccc(OC)cc3OC)c3ccccc3n2)cc1	16	5	6	9
O=C(CSc1nnc(-c2ccncc2)n1Cc1ccccc1)Nc1ccc(Cl)cn1	-186	i	-177	-34
COc1cccc(CNC(=O)Cc2cccc3ccccc23)c1	0	-55	9	7
COc1cccc(C2CC(=O)Nc3n[nH]c(-c4ccccc4)c32)c1 (stereo not drawn)	23	63*	17	68*
c1ccc(Cc2nn3c(-c4cccnc4)nnc3c3ccccc23)cc1	4	8	0	62*
CCn1c(CN2CCCC(c3nc(-c4cccnc4)n[nH]3)C2)nc2ccccc21 (stereo not drawn)	71*	-20	-6	-42
NC(=O)c1cccc(NC(=O)c2cccc(Oc3ccccc3)c2)c1	15	-4	-4	6
O=C(Cc1cccc2ccccc12)Nc1nc2ccc(Br)cc2s1	11	-5	-6	-21
Cc1cc(N)n(-c2nc3ccccc3s2)n1	17	41*	12	36*
O=C(Nc1cnc(N2CCOCC2)nc1)c1ccc(Cl)cc1	25	-2	15	14
COc1ccc(C)cc1N(C)C(=O)c1noc2c1CCc1sccc1-2	22	30*	18	21
Cc1cc2cc(CCNC(=O)c3ccc(F)cc3)c(=O)[nH]c2cc1C	8	11	8	2
CCN1CCN(c2nc(NCc3ccco3)c3ccccc3n2)CC1	-9	-15	-12	-18
SMILES	USP28 inh	USP30 inh	OTUD3 inh	USP17 block
C=C1Nc2ccccc2C(=O)N1c1cccc(NC(=O)c2ccc(C)c(C)c2)c1	22	-5	30*	9
COc1ccc(CNC(=O)c2ccc(-c3nnc(-c4ccccc4)o3)cc2)cc1OC	10	42*	13	25
CC(NC(=O)CCc1ccc2[nH]ccc2c1)c1ccccc1 (stereo not drawn)	-6	-8	-1	0
Cc1cccc(C(C)C)c1NC(=O)Cn1c(COc2ccccc2)nc2ccccc21	3	22	9	x
COc1ccc(CCC(=O)Nc2ccc3nc(N4CCN(c5ncccn5)CC4)cc(C)c3c2)cc1	16	30*	7	10
CC(=O)N1C[C@H]2C[C@H]3[C@](C1)(CN(Cc1ccncc1)S3(=O)=O)O2	-10	-11	-3	-5
O=C(c1ccc(Cl)cc1)N(c1ccccn1)C1CCCCC1	48*	81*	44*	87*
O=C1CN(Cc2ccc(F)cc2)S(=O)(=O)c2ccccc2N1Cc1ccccc1F	12	21	18	6
O=C(c1cc(-c2cccnc2)n(-c2ccc(F)cc2)n1)N1CCN(c2ccccn2)CC1	-9	6	-2	0
O=C(CSc1nnc(C2CC2)n1-c1ccccc1)c1ccc(F)c(F)c1	6	32*	10	3
CC(Oc1ccccc1)C(=O)N1CCC2(CC1)NC(=O)N(Cc1ccc(F)cc1)C2=O (stereo not drawn)	-10	-5	-8	x
Cc1ccc(CCNCc2c(C(=O)O)c(C)n(-c3ccccc3)c2C)cc1	-3	-35	-2	20
Cc1ccccc1S(=O)(=O)N=C(Nc1ccccn1)c1ccccc1	2	22	7	11
CN[C@H]1CC2(CCN(C(=O)CCCn3cccn3)CC2)OC[C@]1(C)O	79*	19	2	0
O=C(O)c1ccccc1C(=O)Nc1ccc(SC(C(=O)Nc2ccccc2)c2ccccc2)cc1 (stereo not drawn)	19	13	8	63*
O=C(CSc1nnc(CNC(=O)c2cccs2)o1)c1ccccc1	25	16	6	-2
COc1cccc(-c2ccc3nc(N4CCC(C(N)=O)CC4)sc3n2)c1	2	8	0	49*
O=C(NC1CC(=O)N(C2CC2)C1)c1cc(-c2ccccc2)n[nH]1 (stereo not drawn)	6	1	5	0
COC(=O)c1ccc(O)c(O)c1	0	17	1	-39
COc1nc2c(c(-c3ccco3)c1C#N)Cc1cc(NC(C)=O)ccc1-2	-1	-129	-2	39*
Cc1ccc(-c2c[n+](CC(=O)Nc3cccc4ccccc34)c3n2CCC3)cc1	18	34*	10	7
c1ccc(CNc2nnc(-c3nc(C4CC4)no3)c3ccccc23)cc1	x	x	-4	-6
COc1cccc2c1C(=O)c1ccc3c(c1C2=O)C(=O)C[C@@H](C)C3	4	-51	1	30*
CC(=O)c1cc2c(cc1NC(=O)COc1ncnc3scc(-c4ccc(C)cc4)c13)OCO2	-18	-56	-4	-11
CC(=O)c1ccc(N2C(=O)[C@H]3Cc4c([nH]c5ccccc45)CN3C2=O)cc1	7	10	12	44*
Cc1cccc2nc(CSc3nc4ccc([N+](=O)[O-])cc4[nH]3)cn12	3	8	9	0
CC(=O)C1=C(C)Nc2nc3ccccc3n2C1c1cccs1 (stereo not drawn)	22	49*	20	38*
Cc1nn(-c2ccccc2)c2c1nc(CCC(=O)NCc1ccccc1F)c(=O)n2C	14	43*	13	13
Cc1cccn2c(=O)c3cc(C#N)c(=O)n(-c4ccccc4[N+](=O)[O-])c3nc12	-22	-71	-19	39*
